The nature of experiment [1]: CCTE_Shafer_MEA_acute_burst_duration_mean: CCTE's Neural Acute Assay for Mean Burst Duration, Shafer Lab (AID 2284014).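 Note: hits are decreases in mean burst duration relative to DMSO controls.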 In outline:
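Acute exposure of mature rat cortical networks (DIV 13 or 15) grown on microelectrode arrays to 0.03-40 uM compound. Mean burst duration compared with the 40-min pre-dose baseline over a 40-min post-dose recording at 37 C.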

A short description of experiment [2]: CCTE_Shafer_MEA_acute_interburst_interval_mean: CCTE's Neural Acute Assay for Mean Interburst Interval, Shafer Lab (AID 2284016).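 Note: percent change of mean interburst interval versus each well's own pre-dose baseline; curves fitted for decrease in interburst interval relative to DMSO.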 In a few lines: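 MEA recording of spontaneous network bursting in primary rat cortical cultures; mean interburst interval was compared before and after a 40-min compound exposure (0.03-40 uM) and expressed as percent change, relative to DMSO.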

Experiment [3] is described as follows: CCTE_Shafer_MEA_acute_burst_percentage_mean: CCTE's Neural Acute Assay for Percentage of Spikes in a Burst, Shafer Lab (AID 2284017).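 For AC50: curve fitted for loss of signal so potency reflects decreased burst percentage.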 In outline: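 Compounds were tested at 0.03-40 uM on primary rat cortical neuron networks grown over microelectrodes, with at least three wells per compound. Spontaneous firing was recorded for 40 min before and 40 min after dosing, and the change in burst percentage was computed per well.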

A short description of experiment [4]: CCTE_Shafer_MEA_acute_burst_percentage_std: CCTE's Neural Acute Assay for Standard Deviation of Burst Percentage, Shafer Lab (AID 2284018).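 Note: fitted in the negative direction so actives lower burst percentage SD.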 In a few lines: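 Primary rat cortical neurons on 16-electrode MEA wells were recorded 40 min at baseline (DIV 13 or 15), then 40 min after compound (0.03-40 uM), at 37 C. Well value is SD across electrodes of spikes-in-bursts/total spikes; endpoint is percent change, DMSO-referenced.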

The nature of experiment [5]: CCTE_Shafer_MEA_acute_per_network_burst_spike_number_mean: CCTE's Neural Acute Assay for Average Number of Spikes in a Network Burst, Shafer Lab (AID 2284019).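 For AC50: curve fitted for loss of signal so actives reduce spikes per network burst.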 In outline:
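Acute exposure of rat primary cortical networks (DIV 13/15) on MEAs; adaptive spike detection at 8x rms noise, 37 C. Percent change in spikes per network burst after 40 min with compound (0.03-40 uM), negative direction vs DMSO.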

Experiment [6] is described as follows: CCTE_Shafer_MEA_acute_per_network_burst_spike_number_std: CCTE's Neural Acute Assay for Standard Deviation of Number of Spikes in a Network Burst, Shafer Lab (AID 2284020).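 Note: fitted for decrease in spike-number SD versus DMSO so actives lower it.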 In outline:
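Acute MEA exposure, rat cortical neurons, 0.03-40 uM. Per-well % change versus own baseline; DMSO as negative control.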

The nature of experiment [7]: CCTE_Shafer_MEA_acute_per_network_burst_electrodes_number_mean: CCTE's Neural Acute Assay for Mean Number of Electrodes in a Network Burst, Shafer Lab (AID 2284021).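 Note: curves fitted for decreases only so hits reduce electrodes per burst.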 In a few lines: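 Primary rat cortical networks, mwMEA, 37 C. 20 min stabilization, 40 min baseline, compound 0.03-40 uM, 40 min re-record. Wells need >=10 active electrodes; percent change per well, negative fitting direction.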

A short description of experiment [8]: CCTE_Shafer_MEA_acute_network_burst_percentage: CCTE's Neural Acute Assay for Percentage of Network Bursts, Shafer Lab (AID 2284022).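 Note: curves fitted for loss so actives lower network burst percentage.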 In outline: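 Readout is the fraction of spikes falling in network bursts, expressed as per-well percent change from a 40-min pre-exposure baseline. Primary rat cortical neurons on MEA were exposed to 0.03-40 uM compound on DIV 13 or 15 and recorded for 40 min at 37 C.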

Experiment [9] is described as follows: CCTE_Shafer_MEA_acute_cross_correlation_area: CCTE's Neural Acute Assay for Area of Cross Correlation, Shafer Lab (AID 2284024).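 For outcome: rat primary cortical neuron networks on 48-well MEA at DIV 13 or 15 with 40 min exposure.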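 Note: area under pooled inter-electrode spike cross-correlation near zero lag as percent change from own baseline; curves fitted for loss of cross-correlation area so actives lower synchrony.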 In outline:
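Plates equilibrated 20 min at 37 C, then 40 min baseline was recorded, compound was added (0.03-40 uM), and a further 40 min was recorded. Wells needed ≥10 active electrodes (≥5 spikes/min) on exposure day.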

The nature of experiment [10]: CCTE_Shafer_MEA_acute_cross_correlation_HWHM: CCTE's Neural Acute Assay for Cross Correlation at Half Width at Half Maximum, Shafer Lab (AID 2284026).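 Note: percent change per well from pre-dose baseline in spike cross-correlogram half width; hits are a decrease in cross-correlogram half width relative to DMSO.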 In a few lines:
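Rat cortical neuron cultures on microelectrode arrays were equilibrated 20 min at 37 C, recorded 40 min at baseline, then 40 min after compound addition (0.03-40 uM, ≥3 wells). Spikes were detected at 8x rms noise after 300-5000 Hz band-pass filtering.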

The nature of experiment [11]: CCTE_Shafer_MEA_acute_synchrony_index: CCTE's Neural Acute Assay for Synchrony, Shafer Lab (AID 2284027).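 Note: network synchrony index of spontaneous spiking in primary rat cortical neurons on MEAs; fitted for loss of signal so actives lower synchrony relative to DMSO.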 In outline: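 Rat cortical cultures, DIV 13/15; spikes detected at 8x rms noise, 300-5000 Hz band-pass. Compound 0.03-40 uM, ≥3 wells; 40-min pre- and post-exposure recordings, 37 C. Readout: % change in synchrony index; loss-of-signal fit vs DMSO.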
Experiment [12] is described as follows: CCTE_Deisenroth_AIME_384WELL_CTox_Active: Cytotoxicity Assessment (CTOX) in CCTE's 384-well Estrogen Receptor Transactivation Assay with AIME metabolic competence (metabolism positive), Deisenroth Lab (AID 2284037; active = hit-call score of the fitted dose curve at least 0.9, where 1 is the maximum;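 note: chemicals first conditioned 2 h by alginate-bound induced rat liver S9 before cells; activity means signal loss indicating cell death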). In a few lines: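 VM7Luc4E2 breast cells received medium pre-incubated 2 h with chemical over alginate microspheres holding induced male Sprague Dawley rat liver S9; viability read 24 h later by protease-substrate fluorescence. Loss of signal, bidirectional fit, 0.002–200 uM.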

Experiment [13] in a line: CCTE_Shafer_MEA_dev_firing_rate_mean: CCTE's Neural Network Formation Assay for Mean Firing Rate, Shafer Lab (AID 2284031).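 Note: curve fitted for loss of firing so AC50 reflects decreased mean firing rate.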 In a few lines: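 Read-out: spike count/recording length, averaged over active electrodes, then AUC across days 5, 7, 9, 12. Rat cortical cultures on MEA; continuous 12-day exposure, media and treatment renewed DIV 5, 9; DMSO baseline.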
Experiment [14] in a line: CCTE_Shafer_MEA_dev_per_burst_spike_percent: CCTE's Neural Network Formation Assay for Percent of Spikes in a Burst, Shafer Lab (AID 2284032).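 Note: fitted as a decrease in burst spike percentage below DMSO baseline.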 In outline: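 Value is trapezoidal AUC over recordings on days 5, 7, 9 and 12 of the well-mean fraction of spikes falling in single-electrode bursts; rat cortical cultures exposed continuously from plating, treatment renewed DIV 5 and 9, fitted downward against DMSO.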

In experiment [15] the target is Estrogen receptor (Homo sapiens) (UniProt P03372). Nature of the experiment: CCTE_Deisenroth_AIME_384WELL_LUC_Active: CCTE's 384-well Estrogen Receptor Transactivation Assay with AIME metabolic competence (ERTA luciferase; metabolism positive), Deisenroth Lab (AID 2284030; active = hit-call score of the fitted dose curve at least 0.9, where 1 is the maximum). In a few lines: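 AIME metabolism-positive mode: chemicals 0.002 - 200 uM, 2 h with alginate-bound PB/BNF-induced rat S9 → medium to VM7Luc4E2 ERTA, 24 h → luciferase. Positive fit vs 17beta-estradiol; n=4 typical.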

The target is the same in experiment [16]. Kind of experiment: CCTE_Deisenroth_AIME_384WELL_LUC_Inactive: CCTE's 384-well Estrogen Receptor Transactivation Assay without AIME metabolic competence (ERTA luciferase; metabolism negative), Deisenroth Lab (AID 2284038; active = hit-call score of the fitted dose curve at least 0.9, where 1 is the maximum;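 note: hits raise estrogen receptor luciferase signal so potencies reflect agonists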). In outline:
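Metabolism-negative mode: AIME lids stamped in alginate-water, no hepatic S9. 2 h chemical incubation → medium onto VM7Luc4E2 ERTA, 24 h. Readout luciferase luminescence; gain-of-signal fit vs 17beta-estradiol. Conc. 0.002 - 200 uM.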

Experiment [17] shares this target. Kind of experiment: CCTE_Deisenroth_AIME_96WELL_LUC_Active: CCTE's 96-well Estrogen Receptor Transactivation Assay with AIME metabolic competence (ERTA luciferase; metabolism positive), Deisenroth Lab (AID 2284023; active = hit-call score of the fitted dose curve at least 0.9, where 1 is the maximum). In a few lines:
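Metabolism-positive mode: induced rat hepatic S9 in alginate microspheres conditions test solutions (0.002 - 200 uM, 10 points) for 2 hours. VM7Luc4E2 ER luciferase reporter cells then exposed 24 h; positive-direction fit against 17beta-estradiol, n=4 typical.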

For experiment [18] the target is unchanged. Kind of experiment: CCTE_Deisenroth_AIME_96WELL_LUC_Inactive: CCTE's 96-well Estrogen Receptor Transactivation Assay without AIME metabolic competence (ERTA luciferase; metabolism negative), Deisenroth Lab (AID 2284025; active = hit-call score of the fitted dose curve at least 0.9, where 1 is the maximum). In a few lines: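 Metabolism-negative arm: chemicals (0.002–200 uM, 10 points) incubated 2 h with alginate-water microspheres, then medium moved onto VM7Luc4E2 cells for 24 h luciferase read-out. Positive direction vs 17beta-estradiol; n≥4 experiments.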

The nature of experiment [19]: CCTE_Deisenroth_AIME_96WELL_CTox_Active: Cytotoxicity Assessment (CTOX) in CCTE's 96-well Estrogen Receptor Transactivation Assay with AIME metabolic competence (metabolism positive), Deisenroth Lab (AID 2284028; active = hit-call score of the fitted dose curve at least 0.9, where 1 is the maximum). In a few lines:
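Cytotoxicity in VM7Luc4E2 breast cells after 24 h exposure to medium from a 2 h metabolic pre-incubation with induced rat hepatic S9 in alginate microspheres; fluorescent live-cell protease readout, 10-point series 0.002–200 uM, n=4.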

Experiment [20] in a line: CCTE_Deisenroth_AIME_96WELL_CTox_Inactive: Cytotoxicity Assessment (CTOX) in CCTE's 96-well Estrogen Receptor Transactivation Assay without AIME metabolic competence (metabolism negative), Deisenroth Lab (AID 2284029; active = hit-call score of the fitted dose curve at least 0.9, where 1 is the maximum). In a few lines:
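Cytotoxicity in VM7Luc4E2 breast cells was scored as loss of fluorescent signal from a live-cell protease substrate 24 h after exposure, using bidirectional curve fitting. Test media came from a 2 h metabolism-negative pre-incubation (alginate-water, no hepatic S9) of compounds at 0.002-200 uM, with at least four replicates.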

The structures appear in SMILES notation. Results filed as inconclusive are left out. Activity calls are given as the source filed them. Rule for the calls, unless noted: active = hit-call score of the fitted dose curve at least 0.9, where 1 is the maximum; inactive = score below 0.9.

As usually defined, the AC50 is the concentration giving half of the maximal activity seen.

Chain of Estrogen receptor (Homo sapiens) (P03372 whole entry, looked up): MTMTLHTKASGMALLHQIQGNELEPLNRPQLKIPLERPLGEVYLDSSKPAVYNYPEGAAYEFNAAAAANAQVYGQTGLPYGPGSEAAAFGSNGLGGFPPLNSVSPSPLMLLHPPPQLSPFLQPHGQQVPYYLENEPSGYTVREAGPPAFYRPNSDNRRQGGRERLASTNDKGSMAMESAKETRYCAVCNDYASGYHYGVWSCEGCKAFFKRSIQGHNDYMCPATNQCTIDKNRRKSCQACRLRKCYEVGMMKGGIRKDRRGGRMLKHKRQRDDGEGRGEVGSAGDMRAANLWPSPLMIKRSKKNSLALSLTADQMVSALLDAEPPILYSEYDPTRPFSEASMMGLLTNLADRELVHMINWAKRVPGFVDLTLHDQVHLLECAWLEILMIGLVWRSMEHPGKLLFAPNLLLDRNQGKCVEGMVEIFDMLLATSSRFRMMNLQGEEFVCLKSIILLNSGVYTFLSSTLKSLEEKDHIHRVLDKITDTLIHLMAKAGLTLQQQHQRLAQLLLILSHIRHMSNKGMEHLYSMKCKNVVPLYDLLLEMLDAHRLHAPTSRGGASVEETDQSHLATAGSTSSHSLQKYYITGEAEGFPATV

Turning to `CCC(C)(C)c1ccc(O)c(C(C)(C)CC)c1`, the molecule was classed as inactive in experiment [1], in [2] and in experiment [9]. For the same molecule, the concentration at half-maximal activity (AC50) in experiment [3] is 7.93 µM (active); in [4], 32.6 µM (active); in [5], 8.12 µM (active); in [6], 6.52 µM (active); in experiment [7], 20 µM (active); in experiment [8] it was 36.6 µM (active). For the same molecule, the values for the AC50 in experiment [10], in experiment [11] and in experiment [12] were 9.83 µM (active), 20 µM (active) and 102 µM (active), respectively.
For the molecule `O=C1C2(Cl)C3(Cl)C4(Cl)C(Cl)(Cl)C5(Cl)C3(Cl)C1(Cl)C5(Cl)C24Cl` (configuration not stated), the concentration at half-maximal activity (AC50) in experiment [1] is 9.11 µM (active); in experiment [3], 9.9 µM (active); in experiment [4] it was 32.5 µM (active); in experiment [6], 9.39 µM (active); in experiment [10], 7.01 µM (active); in experiment [11], 20 µM (active). Besides, the concentration at half-maximal activity (AC50) in experiment [13] is 3.94 µM (active); in experiment [14], 4.18 µM (active). Moreover, the molecule was called inactive in [2], in experiment [5], in experiment [7], in [8] and in experiment [9].
Take `CNC`: the molecule was classed as inactive in [15], in [12] and in [16].
With `COC(=O)Cc1ccccc1`, the molecule was classed as inactive in [1], in experiment [2], in experiment [3], in experiment [4], in [5] and in [6]. For the same molecule, the molecule was classed as inactive in experiment [7], in experiment [8], in experiment [9], in [10] and in experiment [11].
As to `C=C(C)C(=O)[O][Sn]([CH2]CCC)([CH2]CCC)[CH2]CCC`, the AC50 is 3.11 µM (active) in experiment [1]; 0.0833 µM (active) in experiment [3]; 20 µM (active) in experiment [4]; 0.0933 µM (active) in [6]; 2.81 µM (active) in experiment [7]; 0.205 µM (active) in [8]. The AC50 is 0.0108 µM (active) in experiment [9], 0.116 µM (active) in experiment [11], 0.00431 µM (active) in [13] and 0.0389 µM (active) in experiment [14]. The molecule was called inactive in experiment [2], in experiment [5] and in experiment [10].
As to `NC(=O)O`, the call in [15], in experiment [12] and in [16] was inactive.
As to `C=CC#N`, the outcome in [17] and in experiment [18] was inactive.
Consider `CCN1CCC2(CC1)COc1cc3c(cc12)N(C(=O)c1ccc(-c2ccc(-c4nnc(C)o4)cc2C)cc1)CC3`, for which the call in experiment [1], in experiment [2], in experiment [4], in experiment [5], in experiment [7] and in [9] was inactive. Also, the half-maximal activity concentration (AC50) in experiment [3] is 27.3 µM (active); in experiment [6], 30.1 µM (active); in experiment [8], 24.9 µM (active); in experiment [10], 31.2 µM (active); in experiment [11], 17.2 µM (active).
As to `O=C(OC1CCCCC1)c1ccccc1C(=O)OC1CCCCC1`, the AC50 was 20.5 µM (active) in experiment [17] and 10.1 µM (active) in [18]. For the same molecule, the call in experiment [19] and in experiment [20] was inactive.

Source of the values: PubChem BioAssay (EPA / NIEHS).
